This passage reports inhibition results from PubChem BioAssay AID1220 (Sanford-Burnham Center for Chemical Genomics, 2008).

Structures are written as SMILES. Out of some 190,000 compounds screened, about 1,300 (0.68%) were called active. Rule as the data show it: active = inhibition above about 50%; inactive = the rest. What follows is part of a selection rich in actives, with near analogues and random picks from the rest.

The term inhibition denotes the drop in the measured response relative to a control, in per cent.

In this test the target is Mannose-6-phosphate isomerase (Homo sapiens) (UniProt P34949). Put plainly: human PMI inhibitors, high substrate, primary screen, biochemical, fluorescence intensity, high mannose 6-phosphate (AID 1220). Particulars: recombinant PMI enzyme, coupled fluorescence intensity; at 20 µM; hits give high values.
Chain of Mannose-6-phosphate isomerase (Homo sapiens) (P34949 whole entry, looked up): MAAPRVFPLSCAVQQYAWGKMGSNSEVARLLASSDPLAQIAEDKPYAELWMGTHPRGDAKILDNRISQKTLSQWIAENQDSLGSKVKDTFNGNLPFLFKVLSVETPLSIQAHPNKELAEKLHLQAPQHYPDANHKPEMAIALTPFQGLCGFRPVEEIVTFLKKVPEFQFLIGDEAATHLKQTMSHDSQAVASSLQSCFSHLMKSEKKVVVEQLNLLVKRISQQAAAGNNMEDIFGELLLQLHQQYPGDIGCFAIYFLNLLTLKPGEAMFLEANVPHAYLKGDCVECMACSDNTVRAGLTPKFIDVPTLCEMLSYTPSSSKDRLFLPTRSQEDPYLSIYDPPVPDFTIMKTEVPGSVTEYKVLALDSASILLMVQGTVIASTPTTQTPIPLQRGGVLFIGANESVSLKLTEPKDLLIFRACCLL
Regarding `Cc1nc(-c2ccncc2)sc1C(=O)Nc1ccc(Cl)cc1`, the inhibition was 6.1% (inactive). For the compound `CC1CCN(C(=S)Nc2ccc(F)cc2)CC1`, the inhibition is -10.5% (inactive). With `O=C(NCCc1ccc(Cl)cc1)c1cnc2n(c1=O)CCS2`, the inhibition was 4.8% (inactive). In the case of `O=[N+]([O-])c1cc(Cl)c2cccnc2c1O`, the inhibition was 47.2% (inactive). The result for `Fc1ccccc1N1CCN(c2nnnn2-c2ccccc2)CC1` reads -2.8% (inactive); that for `Cc1ccc(CC(=O)Nc2cccnc2)cc1`, 10.1% (inactive). For the compound `COc1cc(OC)cc(C(=O)N2CCCc3ccccc32)c1`, the inhibition was 12.7% (inactive). In the case of `CSCCC(NS(=O)(=O)/C=C/c1ccccc1)C(=O)O` (stereo not drawn) it was -6.2% (inactive). Consider `CN(C)CCNC(=O)C1CC(=O)N(c2ccc(F)c(Cl)c2)C1` (stereo not drawn), for which the inhibition is -1.8% (inactive). In the case of `COc1ccc(NC(=S)NC(C)Cc2cccs2)cc1` (stereo not drawn) it was 3.7% (inactive); in that of `CCN(CC)S(=O)(=O)c1ccc(C(=O)OCn2c(SC)nnc(C)c2=O)cc1`, 12.1% (inactive). Take `O=C1OC(Nc2ccc(Br)cc2F)c2ccccc21` (stereo not drawn): the inhibition was -12.4% (inactive). In the case of `CCCc1[nH]n(-c2nc3ccccc3s2)c(=O)c1C=NCC(C)C` it was 0.7% (inactive); in that of `Cc1ccc(N)c2c1OCCC2=O`, 57.7% (active).

As to `O=C(/C=C/c1ccccc1)NC1CCS(=O)(=O)C1` (stereo not drawn), the inhibition is -10.3% (inactive).

As for `O=C(c1ccccc1)N(Cc1cccnc1)C1(C(=O)Nc2ccccc2)CCCCC1`, the inhibition was -14% (inactive).

With `Cc1ccc(N=c2ssnc2Cl)cc1`, the inhibition was 49.8% (inactive).

For `COc1cc(/C=C2\SC(c3ccc(C)cc3)=NC2=O)ccc1O`, the inhibition was 9.3% (inactive). Take `O=C(CSc1n[nH]c(-c2cccs2)n1)NCc1cccs1`: the inhibition is 0.2% (inactive). In the case of `C/C(=C/C(=O)N1CCc2ccccc21)C(=O)O` it was 2.1% (inactive).

On to `CCOC(=O)c1cc2c(ccn2C)n1CC(=O)N1C(C)CCCC1C` (stereo not drawn), for which the inhibition is 52% (active). Take `O=C(CSc1nc(O)cc(=O)[nH]1)N1c2ccccc2Sc2ccccc21`: the inhibition is 7.8% (inactive). In the case of `O/N=C/c1cn(-c2ccccc2)nn1` it was 6.9% (inactive); in that of `O=C(Nc1cccc(NC(=O)c2cccnc2)c1)c1cccnc1`, 7.6% (inactive); in that of `CCOC(=O)C1CCCN(C(=O)c2cn(CC)c(=O)c3cc(OC)c(OC)cc23)C1` (stereo not drawn), -1.3% (inactive). With `O=C(CCc1ccc(S(=O)(=O)NCCc2ccccc2)cc1)Nc1ccc2c(c1)OCCO2`, the inhibition is -3.2% (inactive). Regarding `O=C(CN1CC(=O)Oc2ccccc21)OCC(=O)c1ccccc1`, the inhibition is 11.2% (inactive). As to `CCOc1cc(C(=O)N2CCN(c3ccc(C(C)=O)cc3)CC2)cc(OCC)c1OCC`, the inhibition was 6.8% (inactive). The result for `O=C(c1ccccc1)c1cc2ccccc2o1` reads -9.2% (inactive); that for `COC(=O)CP(=O)(c1ccccc1)c1ccccc1`, -5.8% (inactive); that for `CCOC(=O)Cn1nc(C)n(-c2c(C)cccc2C)c1=O`, 8.1% (inactive). Regarding `CN1CCc2c(sc3c2C(=O)NC(c2ccccc2)N3)C1` (stereo not drawn), the inhibition is 33% (inactive). The result for `CC1CCCC(NC(=O)CC2Nc3ccccc3NC2=O)C1C` (stereo not drawn) reads -4.1% (inactive); that for `CCCCn1c(NC(=O)CC)c(C#N)c2nc3ccccc3nc21`, 13% (inactive); that for `Cc1cc(C(=O)COc2cccnc2[N+](=O)[O-])c(C)n1Cc1ccco1`, 59.5% (active). In the case of `COc1cc(OC)c2c(c1)C(=O)OC2` it was -32.4% (inactive); in that of `O=C1C(c2ccncc2)=C(O)c2ccccc21`, -4.7% (inactive).

For the compound `Cc1ccc(NC(=O)c2cc(C)n(-c3ccccc3)c2C)cc1`, the inhibition is 9.3% (inactive). The result for `COc1ccc(Br)cc1C1CC(=O)N2CN(C)CSC2=C1C#N` (stereo not drawn) reads 51.8% (active).

Regarding `OCCNCC(O)Cn1ccc2ccccc21` (stereo not drawn), the inhibition is 12% (inactive). Regarding `CC(NC(=O)C1CCCN1C(=O)OCc1ccccc1)c1ccccc1` (stereo not drawn), the inhibition is -0.5% (inactive). In the case of `C=CCNC(=S)Nc1ccc2nsnc2c1` it was 9.9% (inactive). In the case of `O=C(Cc1cccs1)Nc1ccc(S(=O)(=O)N2CCCC2)cc1` it was 39.8% (inactive).

Turning to `O=C(NC1CCCCC1)c1cc(Cl)nc2ccccc12`, the inhibition is 1.4% (inactive). In the case of `CCc1ccc(NC(=S)Nc2cccc3cnccc23)cc1` it was 51.5% (active); in that of `COC(=O)c1nc2ccc(N3CCOCC3)cc2c(C)c1C(=O)OC`, 64.4% (active); in that of `O=c1cc(CO)oc(C(Nc2cccc([N+](=O)[O-])c2)c2ccccn2)c1O` (stereo not drawn), 28.5% (inactive). In the case of `CC(C(=O)Nc1cccc([N+](=O)[O-])c1)N1CCN(C/C=C/c2ccccc2)CC1` (stereo not drawn) it was 12% (inactive). The result for `O=C(Nc1c(F)cc(F)cc1Br)C1CCCO1` (stereo not drawn) reads 15.5% (inactive); that for `Cn1c(C(=O)NC2CC2)cc2c(=O)n(C)c3ccccc3c21`, 0% (inactive). Consider `O=C(ONc1ccc(N=NC(=O)c2ccccc2O)cc1)c1ccccc1`, for which the inhibition was 22.9% (inactive). Turning to `O=C(Cc1ccccc1)N/N=C/c1ccc(-c2ccc([N+](=O)[O-])cc2)o1`, the inhibition was 14.3% (inactive). On to `CCC(NC(C)C)C(O)c1ccc(O)c(O)c1` (stereo not drawn), for which the inhibition is 61.2% (active).

Consider `Nc1ccccc1Nc1ccccc1`, for which the inhibition is -26.3% (inactive). `CC(=O)c1cc2c(cc1NC(=O)CN1CCN(c3ccc(F)cc3)CC1)OCO2`: the inhibition was 5.5% (inactive). The result for `CCOC(=O)C1(Cc2ccc(OC)cc2)CCN(C(=O)CN2CCN(CC)CC2)CC1` reads 12.7% (inactive); that for `Cc1ccc(OCC(=O)N/N=C\c2c(C)[nH]n(-c3ccccc3)c2=O)c([N+](=O)[O-])c1`, -3.5% (inactive). For `O=C(O)c1cccc(N2C(=O)c3cccc(Oc4ccc(Cl)cc4)c3C2=O)c1`, the inhibition is -8.6% (inactive). The result for `C=C1C(=O)[C@@]23[C@H](O)C[C@@H]4C(C)(C)CC[C@H](O)[C@]4(C)[C@@H]2C[C@H](O)[C@@H]1[C@H]3O` reads 52.3% (active); that for `OCC[C@@H]1C[C@@H](O)[C@H](O)[C@]2(CCCCO2)O1`, 0.7% (inactive); that for `O=C(c1ccc(OC2CCN(Cc3ccccn3)CC2)cc1)N1CCCC(O)C1` (stereo not drawn), -8.1% (inactive). The result for `O=C(Cc1c(F)cccc1Cl)N1CCOCC1` reads -13.4% (inactive); that for `CN1C(=O)N(C)c2ccc(C=O)c3cccc1c23`, 63.6% (active). `Clc1ccc(/C=N/c2c(-c3ccc(Cl)cc3)nc3n2CCS3)cc1`: the inhibition is 0.3% (inactive). For the compound `COc1ccc(CCNC(=O)COC(=O)/C=C/c2cc(OC)c(OC)c(OC)c2)cc1OC`, the inhibition was -0.4% (inactive). The result for `COc1cc(C2=NOC(C(=O)N3CCCCCC3)C2)cc(OC)c1OC` (stereo not drawn) reads -5.6% (inactive). With `O=c1[nH]c(=O)c2nc3c4ccccc4c4ccccc4c3nc2[nH]1`, the inhibition was 11.6% (inactive). The result for `Cc1cc(N/N=C/c2ccc(O)cc2O)nc(-c2ccccc2O)n1` reads 52.9% (active). Consider `Oc1ccc2ccccc2c1/C=N/c1nc2c(s1)CCCC2`, for which the inhibition is 46.1% (inactive). For the compound `Cc1ccc(/C=C2\SC(=S)N(C3CCS(=O)(=O)C3)C2=O)o1` (stereo not drawn), the inhibition is 41.2% (inactive). Turning to `COc1ccc(NC(=O)c2ccco2)cc1N`, the inhibition was 58.3% (active). In the case of `COc1ccc(N2CCC(CNC(=S)Nc3cccc(OC)c3)C2)cc1` (stereo not drawn) it was 45.4% (inactive); in that of `COC1=C(c2ccccc2)C(=O)c2ccccc2C1=O`, -57.4% (inactive). The result for `CCOC(=O)CNC(=O)CSc1nnc(SCC(=O)NCC(=O)OCC)s1` reads -6.4% (inactive). Turning to `CCC(=O)Nc1cc(-c2nn3c(C)nnc3s2)ccc1C`, the inhibition is 1.7% (inactive). Turning to `Nc1ccc2oc(-c3cccc4ccccc34)nc2c1`, the inhibition is 45.3% (inactive).

On to `O=C(O)c1cc(-c2ccccc2)n(-c2ccc(Cl)cc2)n1`, for which the inhibition was -7.9% (inactive). The result for `Cc1ccc(-n2c(N)c(S(=O)(=O)c3ccccc3)c3nc4ccccc4nc32)cc1` reads 0.2% (inactive). The result for `O=[N+]([O-])c1ccc(N2CCCCC2)cc1N1CCOCC1` reads 4.6% (inactive). In the case of `CN(C)c1ccc(N/C=C/C(=O)C(F)(F)F)cc1` it was 56.5% (active); in that of `O=C1CCCN1c1nccs1`, -6.6% (inactive); in that of `NC(N)=N/N=C/c1ccc(OCc2ccccc2)cc1`, 1.2% (inactive).

`CCOc1ccc(C(NC(=O)/C=C/c2ccco2)c2ccc(OC)c(OC)c2)cc1` (stereo not drawn): the inhibition was 10.3% (inactive). In the case of `CCOC(=O)c1cnc2ccc(OCC)cc2c1NCc1cccnc1` it was 62.8% (active); in that of `O=C(CN1CCN(c2ccc(O)cc2)CC1)Nc1cc(S(=O)(=O)N2CCCC2)ccc1Cl`, 45.4% (inactive); in that of `Cc1ccc(OCc2n[nH]c(=S)n2N)cc1C`, 9.3% (inactive). The result for `COc1ccc(C(=O)N/C(=C/c2cccs2)c2nc3ccccc3[nH]2)cc1OC` reads 3.9% (inactive). The result for `Cc1ccc(S(=O)(=O)N2CCN(CC(=O)NC3CCCc4ccccc43)CC2)cc1C` (stereo not drawn) reads 13.8% (inactive); that for `Nc1ccc2c3c(cccc13)CC2`, 64.4% (active); that for `CC1CCN(C(C(=O)NC2CCCCC2)c2cc3c(cc2[N+](=O)[O-])OCO3)CC1` (stereo not drawn), 61.1% (active).

Take `O=C(CNS(=O)(=O)c1ccccc1F)Nc1ccc(N2CCOCC2)cc1`: the inhibition is 1% (inactive). `COc1cccc(C=NCC(C)N=Cc2cccc(OC)c2O)c1O` (stereo not drawn): the inhibition was 52.3% (active). The result for `CC(Oc1ccc(Br)cc1)C(=O)NCc1ccccn1` (stereo not drawn) reads -0.8% (inactive). With `CSc1ccccc1NC(=O)CO/N=C(\C)c1cc2ccccc2o1`, the inhibition is 14.6% (inactive). With `O=C(O)c1cc(Cl)c(Cl)cc1C(=O)Nc1cccc2ncccc12`, the inhibition was 54.8% (active). On to `Cc1cc(C)cc(OCC(=O)OCCN2C(=O)c3ccccc3C2=O)c1`, for which the inhibition is 11.5% (inactive). The result for `Cc1cc(C)c(C(=O)Nc2ccc(S(=O)(=O)Nc3onc(C)c3C)cc2)c(C)c1` reads 7.8% (inactive); that for `CC1(C)CC(=O)C2=C(C1)OC(N)=C(C#N)C21CCN(C(=O)OCc2ccccc2)CC1`, 4.4% (inactive).
